Shown are actives, neighbours in structure and some others; about 6.8% of the full set was active somewhere.
NADH coupling: blocks coupling enzymes of NAD/NADH assays; coupled PK/LDH NADH assays, four targets; IC50, µM (top dose mostly 10 µM), for inactives: top-dose inhibition; 65,000 tested, 0.02% active; AID 774;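 active = single-dose screening hits from any of four coupled enzyme assays that gave an IC50 when retested across doses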;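 also: the DPM-DC format reads NADH fluorescence rather than 340 nm absorbance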
Autofluor 339: intrinsic fluorescence of library compounds, ex339/em460 – biochemical, MLSMR library, data from DPM-DC assay, artefact control, profiling panel; compound autofluorescence, ex339/em460 nm, NADH buffer; stronger effect = higher value; 1 = no-compound wells, NADH background; fluorescence fold increase at 10 µM; 65,000 tested, 5.5% active;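 active = at 10 µM, mean starting fluorescence two-fold or more over control wells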;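 also: signal is the first read of a kinetic run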
Spn PMK inh: blocks S. pneumoniae phosphomevalonate kinase; purified PMK, PK/LDH-coupled NADH absorbance 340 nm; inhibition, % at 10 µM; 65,000 tested, 0.49% active;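 active = top-ranked compounds by inhibition in the single 10 µM screen, taking a fixed number of the strongest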;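 also: 0% = full reaction with DMSO carrier and 100% = background rate without enzyme reaction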
A340 absorber: absorbance at 340 nm. compound absorbance at 340 nm, fold over control. fold change at 10 µM. 65,000 tested, under 10 active;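 active = at 10 µM dose, initial 340 nm absorbance at least 2 fold that of control wells; inactive = change under 2 fold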;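 also: initial absorbance extrapolated from kinetic A340 decline of NADH oxidation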
DPM-DC inhibit: inhibitors of Streptococcus pneumoniae diphosphomevalonate decarboxylase. calls only at 10 µM. purified DPM-DC, PK/LDH coupled NADH fluorescence. 65,000 tested, 0.49% active;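 active = the 320 compounds with the highest percent inhibition in the single-dose primary screen, excluding strongly autofluorescent ones, cut at about 32% in these data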;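 also: kinetic rate of NADH fluorescence loss reporting ADP formed by the decarboxylase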
MK inhibit: inhibitors of Streptococcus pneumoniae mevalonate kinase; inhibition, % at 10 µM; 65,000 tested, 0.48% active; AID 555; purified MK, PK/LDH-coupled NADH absorbance 340 nm;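 active = ranked among the strongest by inhibition in the single 10 µM screen, a fixed top-ranked set picked for dose follow-up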
Numbers without * were called inactive.

`CCCCCOc1ccc(C(=O)NC(C(=O)O)C(C)C)cc1` (centres undefined) gave NADH coupling 5.0%, Autofluor 339 1.1, Spn PMK inh 9.0, A340 absorber 1.1, DPM-DC inhibit inactive and MK inhibit 0.0.
CCCc1cc(N2CCCC2)n2nc(C)c(-c3ccccc3)c2n1 was read as NADH coupling 4.0%, Autofluor 339 2.88*, Spn PMK inh 0.0, A340 absorber 1.01, DPM-DC inhibit inactive and MK inhibit 10.0.
For COc1ccc(-c2nnc(Nc3nc4c(OC)cccc4s3)o2)c(OC)c1 the results were NADH coupling 23.0%, Autofluor 339 2.33*, Spn PMK inh 18.0, A340 absorber 1.22, DPM-DC inhibit active and MK inhibit 2.0.
`O=C(Cn1c(-c2ccccc2)noc1=O)Nc1ccc(N2CCCCCC2)cc1` gave NADH coupling 6.0%, Autofluor 339 1.15, Spn PMK inh 12.0, A340 absorber 1.01, DPM-DC inhibit inactive and MK inhibit 5.0.
Screening CC1CCN(c2oc(-c3cccc4ccccc34)nc2C#N)CC1 returned NADH coupling 13.0%, Autofluor 339 2.97*, Spn PMK inh 10.0, A340 absorber 1.01 and MK inhibit 9.0.
Screening Cc1ccc(C2NC(=O)c3c(sc4c3CCN(C)C4)N2)o1 (centres undefined) returned NADH coupling 9.0%, Autofluor 339 1.6, Spn PMK inh 7.0, A340 absorber 1.07, DPM-DC inhibit inactive and MK inhibit 5.0.
For COc1cc2[nH]c3c(=O)n(CCN(C(C)C)C(C)C)cnc3c2cc1OC the results were NADH coupling 3.0%, Autofluor 339 2.45*, Spn PMK inh 9.0, A340 absorber 1.01 and MK inhibit 0.0.
Screening CCN(CC)Cc1c[nH]c2c(C(=O)OC)cccc12 returned NADH coupling 9.0%, Autofluor 339 2.12*, Spn PMK inh 15.0, A340 absorber 1.04 and MK inhibit 3.0.
For Nc1c(C(=O)NC2CCCC2)c2nc3ccccc3nc2n1/N=C/c1cccnc1 the results were NADH coupling 15.0%, Autofluor 339 3.21*, Spn PMK inh 0.0, A340 absorber 1.18, DPM-DC inhibit active and MK inhibit 0.0.
Screening O=C(O)C1C2C=CC(C2)C1C(=O)NC1CCS(=O)(=O)C1 (centres undefined) returned NADH coupling 10.0%, Autofluor 339 1.07, Spn PMK inh 14.0, A340 absorber 0.98, DPM-DC inhibit inactive and MK inhibit 15.0.
For COc1ccc(-c2cc(C(F)(F)F)n3ncc(C(=O)NCC4CCCO4)c3n2)cc1OC (centres undefined) the results were NADH coupling 3.0%, Autofluor 339 1.7, Spn PMK inh 0.0, A340 absorber 1.14, DPM-DC inhibit inactive and MK inhibit 0.0.
Cc1c(S(=O)(=O)Nc2cccc(Cl)c2)c(=O)n(C)c(=O)n1C was read as NADH coupling 18.0%, Autofluor 339 0.99, Spn PMK inh 0.0, A340 absorber 1.07, DPM-DC inhibit inactive and MK inhibit 55.0*.
For CN1CCN(C(=O)CSc2nc(-c3cccs3)ccc2C#N)CC1 the results were NADH coupling 7.0%, Autofluor 339 2.3*, Spn PMK inh 0.0, A340 absorber 1.15 and MK inhibit 13.0.
Screening CSc1ccc(-c2cc(=O)c3ccccc3o2)cc1 returned NADH coupling 3.0%, Autofluor 339 2.89*, Spn PMK inh 14.0, A340 absorber 1.06 and MK inhibit 0.0.
For O=C1N=C(c2ccccc2)C(c2ccccc2)N1 (centres undefined) the results were NADH coupling 5.0%, Autofluor 339 2.22*, Spn PMK inh 0.0, A340 absorber 1.05 and MK inhibit 9.0.
`CCN(CC(=O)Nc1cccc(OC)c1)C(=O)C1CCN(C(=O)Nc2ccccc2)CC1` gave NADH coupling 2.0%, Autofluor 339 1, Spn PMK inh 6.0, A340 absorber 0.99, DPM-DC inhibit inactive and MK inhibit 0.0.
`CCC(C)NCC(=O)Nc1ccc(-c2nc3cc(NC(=O)CNC(C)CC)ccc3o2)cc1` (centres undefined) gave NADH coupling 11.0%, Autofluor 339 3.72*, Spn PMK inh 13.0, A340 absorber 1.16 and MK inhibit 8.0.
COc1cc(C(=O)N(Cc2cc3ccccc3[nH]c2=O)CC2CCCO2)cc(OC)c1OC (centres undefined) was read as NADH coupling 9.0%, Autofluor 339 1.26, Spn PMK inh 14.0, A340 absorber 1.02, DPM-DC inhibit inactive and MK inhibit 9.0.
For COc1cccc(-n2c(C)nnc2SCC(=O)Nc2ccccc2N2CCOCC2)c1 the results were NADH coupling 4.0%, Autofluor 339 1.09, Spn PMK inh 5.0, A340 absorber 1.01, DPM-DC inhibit inactive and MK inhibit 6.0.
For O=C(c1cccs1)c1ccc(-c2cccs2)s1 the results were NADH coupling 18.0%, Autofluor 339 2.37*, Spn PMK inh 14.0, A340 absorber 1.05, DPM-DC inhibit inactive and MK inhibit 8.0.
For Cc1cc(N2CCN(C)CC2)nc2ccc(NC(=O)CCC(=O)NCCC3=CCCCC3)cc12 the results were NADH coupling 11.0%, Autofluor 339 3.84*, Spn PMK inh 11.0, A340 absorber 1.05, DPM-DC inhibit inactive and MK inhibit 3.0.
Screening Cc1ccc(C2Nc3ccccc3-c3nc4ccccc4n32)o1 (centres undefined) returned NADH coupling 1.0%, Autofluor 339 2.45*, Spn PMK inh 0.0, A340 absorber 1.05 and MK inhibit 10.0.
COC(=O)CCCCCc1ccc(C(C)=O)s1 was read as NADH coupling 5.0%, Autofluor 339 1, Spn PMK inh 13.0, A340 absorber 1, DPM-DC inhibit inactive and MK inhibit 2.0.
Screening Clc1ccc(-c2nnc3sc(-c4ccc(Br)o4)nn23)cc1 returned NADH coupling 4.0%, Autofluor 339 2.2*, Spn PMK inh 14.0, A340 absorber 1.02, DPM-DC inhibit inactive and MK inhibit 11.0.
For COc1ccc(-n2nc(C(=O)NCC(=O)NCc3ccco3)c3ccccc3c2=O)cc1 the results were NADH coupling 4.0%, Autofluor 339 1.15, Spn PMK inh 5.0, A340 absorber 1.02, DPM-DC inhibit inactive and MK inhibit 7.0.
CCn1c(COc2ccccc2OC)nnc1SCC#N was read as NADH coupling 6.0%, Autofluor 339 1.1, Spn PMK inh 6.0, A340 absorber 1, DPM-DC inhibit inactive and MK inhibit 12.0.
CCOC(=O)CCNC(=O)CNC(=O)OCc1ccccc1 was read as NADH coupling 4.0%, Autofluor 339 1.14, Spn PMK inh 12.0, A340 absorber 1.03, DPM-DC inhibit inactive and MK inhibit 1.0.
`COc1ccc(-n2c(SCC(N)=O)nc3sc4c(c3c2=O)CCN(C)C4)cc1` gave NADH coupling 6.0%, Autofluor 339 1.09, Spn PMK inh 8.0, A340 absorber 1.05, DPM-DC inhibit inactive and MK inhibit 0.0.
For Brc1ccc(OCCOCCN2CCOCC2)cc1 the results were NADH coupling 4.0%, Autofluor 339 1.08, Spn PMK inh 9.0, A340 absorber 1.02, DPM-DC inhibit inactive and MK inhibit 2.0.

Screening results as filed in PubChem BioAssay.
